Bioassay records as filed in PubChem BioAssay.
A selection: hits, their analogues and other compounds. The true share with any hit is near 12%.
G9a block – inhibitors of human histone lysine methyltransferase G9a; Q96KQ7; G9a H3K9 monomethylation, AlphaScreen, 2 h; Potency, µM (titrated, usually from 102 µM), for inactives: at the top dose activity, negative = inhibition, hits mostly inhibitors; 350,000 compounds, 8.8% hits; AID 504332; further: on the % scale 0 is the no-effect control and ±100 the full control effect; nearly all actives have a fitted effect of over 75% in size
Target sequence (Q96KQ7 913-1193 limits assumed): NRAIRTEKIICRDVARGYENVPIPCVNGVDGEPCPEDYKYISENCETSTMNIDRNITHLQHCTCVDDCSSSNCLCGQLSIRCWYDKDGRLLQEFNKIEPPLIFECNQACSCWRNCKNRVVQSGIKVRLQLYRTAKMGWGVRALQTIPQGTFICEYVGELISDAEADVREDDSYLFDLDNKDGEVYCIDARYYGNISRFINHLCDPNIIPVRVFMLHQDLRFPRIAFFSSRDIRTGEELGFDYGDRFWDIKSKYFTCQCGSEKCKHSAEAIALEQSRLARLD
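AlphaScreen detection with an anti-monomethyl H3K9 antibody quantified product after a 2 h room-temperature reaction containing 500 nM biotinylated H3K9 peptide, 20 µM SAM and 20 nM enzyme, which had been preincubated 15 min with compound.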
BAZ2B inh – inhibitors of human BAZ2B bromodomain; Q9UIF8; AlphaScreen BAZ2B-H3K14Ac peptide displacement; Potency, µM (doses to about 114 µM), inactives show at the highest dose activity change, negative = inhibition, hits mostly inhibitors; 360,000 compounds, 4.4% hits; AID 504333; further: on the % scale 0 is the no-effect control and ±100 the full control effect; nearly all actives have a fitted effect of over 60% in size
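AlphaScreen luminescence quantifies BAZ2B engagement of H3K14Ac peptide; the protein and biotinylated peptide are both at 50 nM final, buffer PBS pH 7.4 with 0.01% Tween-20, all steps at room temperature.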
JMJD2A Tudor inh – JMJD2A Tudor domain (human) inhibition; O75164; 390,000 compounds, 4.4% hits; AID 504339; AlphaScreen JMJD2A-Tudor / H3K4me3 peptide binding; Potency, µM (top dose mostly 114 µM), inactives show at the top dose activity change, negative = inhibition, actives largely listed as inhibitors; further: on the % scale 0 is the no-effect control and ±100 the full control effect; nearly all actives have a fitted effect of over 50% in size
PLK1 PBD block – blocks phosphopeptide binding to human PLK1 polo-box domain; Plk1 PBD binding of FITC phosphopeptide, fluorescence polarization; Potency, µM, for inactives: max response, negative = inhibition, hits mostly inhibitors; 360,000 compounds, 2.8% hits; further: series mostly up to about 57 µM; on the % scale 0 is the no-effect control and ±100 the full control effect; nearly all actives have a fitted effect of over 65% in size
HP1b chromo inh – inhibitors of HP1-beta chromodomain binding to methylated histone tails; P83916; Potency, µM (series often up to 114 µM), inactives show top-dose activity change, negative = inhibition, hits mostly inhibitors; 390,000 compounds, 0.56% hits; AlphaScreen HP1-beta / biotin-H3K9me3 peptide binding; further: nearly all actives have a fitted effect of over 70% in size
Target sequence (P83916 whole entry, looked up): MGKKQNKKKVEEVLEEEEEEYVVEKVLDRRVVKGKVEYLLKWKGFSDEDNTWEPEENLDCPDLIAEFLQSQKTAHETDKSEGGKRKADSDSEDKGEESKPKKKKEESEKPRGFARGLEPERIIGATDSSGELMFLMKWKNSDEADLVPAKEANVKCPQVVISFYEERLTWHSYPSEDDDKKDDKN
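Compound inhibition of the preformed complex between 50 nM HP1-beta and 50 nM biotinylated H3K9me3 peptide was read by AlphaScreen. Buffer was PBS pH 7.4 with 0.01% Tween-20. Incubations ran 30 min at room temperature, with 10 ug/mL donor/acceptor beads.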
Sfp inh – blocks B. subtilis Sfp PPTase activity | Q9F4F7 | Biochemical Sfp PPTase activity, qHTS | Potency, µM, for inactives: largest response in the series, negative = inhibition, usual class: inhibitors | 310,000 compounds, 3.5% hits;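 further: the enzyme is Sfp with the accession as filed and its product quenches rhodamine fluorescence; 0% = enzyme reaction without inhibitor and -100% = no enzyme wells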
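Fluorescence-quenching assay: 15 nM Sfp-PPTase preincubated 15 min at room temperature with compound, then 5 uM rhodamine-CoA and 12.5 uM BHQ-2-labelled YbbR peptide added. Fluorescence (ex 525/em 598 nm) read at start and after 30 min; difference gives rate.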
Numbers without * were called inactive; ? = inconclusive; nt = not tested or not shown; [ ] = another dose, or the depositor's remark. The call rests on the fitted dose curve; in most records, active means well fitted curve in the direction sought with a large enough effect; inconclusive means small, poorly fitted or top-dose-only effect, or another doubt; inactive means no such curve, though single readings can be large; an effect the other way counts as inactive or inconclusive. Potency means the concentration at half of the fitted maximal effect.

SMILES	G9a block	BAZ2B inh	JMJD2A Tudor inh	PLK1 PBD block	HP1b chromo inh	Sfp inh
CC1(C)CC(=O)C(C(c2ccc3c(c2)OCO3)C2C(=O)CC(C)(C)CC2=O)C(=O)C1	nt	nt	nt	17µM*	nt	nt
O=C1CNC(=O)/C(=C/c2cccs2)N1	-19%	-23%	-16%[57.1 µM]	-8%	11%	5%
Cc1occc1-c1nnc(SCC(=O)c2ccc(Cl)cc2)n1C	-40%[12.7 µM]	?	71µM*	-17%	-20%	-21%
C/C(=N\NC(=O)c1ccncc1)c1ccc(N2CCOCC2)cc1	28%[12.7 µM]	3%	-3%	-24%	-1%	nt
COc1ccc(CNCC(C)NCc2ccc(OC)c(OC)c2)cc1OC (stereo not given)	-13%	-1%	-18%	-13%	36%	-7%
Cc1ccc(N(CC(=O)NCc2ccco2)C(=O)CCC(=O)Nc2nccs2)c(C)c1	71µM*	-10%	-14%	-16%	-15%	18%
Cc1ccc(NS(=O)(=O)c2ccccc2F)cc1S(=O)(=O)N1CCCCC1	22%[2.33 µM]	5%	-8%	-6%	40%	nt
Cc1ccc(N(C(=O)c2csnn2)C(C(=O)NC2CCCCC2)c2ccco2)cc1 (stereo not given)	2%	?	-20%	-14%	129%	-1%
COc1cc(/C=N/NS(=O)(=O)c2ccc(C(C)(C)C)cc2)cc([N+](=O)[O-])c1O	18µM*	?	56µM*	?	?	-5%
CC[C@H](C)[C@H](NC(=O)[C@H](Cc1ccc(O)cc1)NC(=O)[C@H](Cc1cnc[nH]1)NC(=O)[C@H](CCCNC(=N)N)NC(=O)[C@H](CC(C)C)NC(=O)[C@H](C)NC(=O)[C@H](CO)NC(=O)[C@H](Cc1ccc(O)cc1)NC(=O)[C@H](Cc1ccc(O)cc1)NC(=O)[C@H](CCCNC(=N)N)NC(=O)[C@H](C)NC(=O)[C@H](CC(C)C)NC(=O)[C@H](CC(=O)O)NC(=O)[C@H](CCC(=O)O)NC(=O)[C@H](C)NC(=O)[C@@H]1CCCN1C(=O)[C@H](C)NC(=O)[C@H](CC(=O)O)NC(=O)[C@H](CCC(=O)O)NC(=O)CNC(=O)[C@@H]1CCCN1C(=O)[C@H](CC(N)=O)NC(=O)[C@H](CC(=O)O)NC(=O)[C@@H]1CCCN1C(=O)[C@H](CCCCN)NC(=O)[C@H](CO)NC(=O)[C@@H]1CCCN1C(=O)[C@@H](N)Cc1ccc(O)cc1)C(=O)N[C@@H](CC(N)=O)C(=O)N[C@@H](CC(C)C)C(=O)N[C@@H](CC(C)C)C(=O)N[C@H](C(=O)N[C@@H](CCCNC(=N)N)C(=O)N1CCC[C@H]1C(=O)N[C@@H](CCCNC(=N)N)C(=O)N[C@@H](Cc1ccc(O)cc1)C(N)=O)[C@@H](C)O	nt	nt	nt	nt	nt	-18%
COC(=O)C1=C(C)N(Cc2ccccc2)C(=O)/C1=C\c1ccco1	28µM*	18µM*	?	-15%	?	-26%
COc1ccc(-c2cn3c(C)c(C(=O)NCCN4CCOCC4)sc3n2)cc1	40µM*	?	?	-4%	1%	-15%
CC(C)=NOC[C@@H](O)[C@@H]1O[C@@H]2OC(C)(C)O[C@@H]2[C@H]1O	nt	nt	nt	nt	nt	14%
O=S(=O)(Nc1ccc(N2CCCCC2)cc1)c1ccccc1F	40µM*	50µM*	?	-8%	?	0%
CN(C)c1ccc(C(c2nnnn2C(C)(C)C)N2CCc3ccccc3C2)cc1 (stereo not given)	40µM*	?	nt	nt	nt	-12%
Cc1cc2c(NC(=O)Nc3ccccc3)cccc2nn1	?	8%	-2%	5%	27%	45µM*
S=c1[nH]nc(COc2ccccc2)n1/N=C/c1c(Cl)cccc1Cl	2µM*	2%	-11%	?	5%	-15%
COc1ccc(CN2CCC(C(=O)Nc3ccc(Oc4cccnc4)cc3)CC2)cc1	35µM*	-28%	-16%	-8%	4%	9%
COc1cc(OC)c(NC(=O)CCCn2nc(C)c3sc4ccccc4c3c2=O)cc1Cl	14µM*	?	?	nt	-14%	nt
CC(C)NC(=O)N1CC2(CCN(C(=O)c3cc(C(F)(F)F)cc(C(F)(F)F)c3)CC2)C1	11%[12.7 µM]	nt	nt	nt	nt	10%
CN(C)c1ccc(/C=N/n2c(-c3cccnc3)n[nH]c2=S)cc1	3.2µM*	?	5µM*	-4%	7%	-8%
CSc1cnn(-c2ccccc2)c(=O)c1SC	-69%	0%	-8%	?	9%	79µM*
Cc1[nH]nc(N)c1N=Nc1ccc(Br)cc1	nt	40µM*	nt	nt	nt	0%
Cc1csc(SCc2ccccc2C(=O)O)n1	-2%[59 µM]	-27%	-31%	-20%	70%	13%
O=C(c1ccncc1)N1CCC2(CCCN(c3ccccn3)C2)CC1	2%[12.7 µM]	nt	nt	nt	nt	4%
SMILES	G9a block	BAZ2B inh	JMJD2A Tudor inh	PLK1 PBD block	HP1b chromo inh	Sfp inh
O=C1NC(C(=O)O)=CC(c2ccc([N+](=O)[O-])cc2)N1 (stereo not given)	8.9µM*	?	18µM*	-4%	11%[57 µM]	8.9µM*
COc1ccc(C2C3=C(Nc4ncnn42)c2ccccc2CC3)cc1OC (stereo not given)	?	-8%	nt	nt	nt	-3%
CCC1=NN2C(=N)/C(=C\c3ccc(OCCOc4ccccc4)c(OC)c3)C(=O)N=C2S1	-73%	-4%	nt	nt	nt	12%
COc1cccc(CC(=O)N2CCc3nc(-c4ccc(OC)cc4C)c4c(c3C2)CO[C@@H](c2ccccc2)C4)c1	nt	nt	nt	nt	nt	-12%
O=C1CN=C(Nc2ccccc2Cl)N1Cc1ccc2c(c1)OCO2	?	-8%	89µM*	-28%	70%	9%
O=C(NCCc1ccc(Cl)cc1)C1CCN(S(=O)(=O)c2ccc3[nH]ccc3c2)CC1	9%[59 µM]	-3%	-9%	nt	23%[57 µM]	nt
COc1ccc(N2CC(C(=O)N[C@@H](C)C(=O)NC3CCCC3)CC2=O)cc1 (stereo not given in full)	nt	1%	-10%	-11%	17%	20%
CCn1ccc2cc(S(=O)(=O)N3CCCN(C(=O)Nc4ccc(C)cc4Cl)CC3)ccc21	14%[59 µM]	-5%	-22%	nt	15%[57 µM]	nt
COc1ccc(CCNc2ncnc3c2c(-c2ccccc2)cn3-c2ccc(Cl)cc2)cc1OC	?	-36%	?	nt	?	nt
O=C(O)c1ccc(NC(CSCc2ccccc2F)C(=O)O)c([N+](=O)[O-])c1 (stereo not given)	?	-14%	32µM*	-1%	1%	-3%
c1ccc2c(c1)CCOC2CNCCCN1CCCCC1 (stereo not given)	22µM*	-1%	-12%	2%	38%	15%
O=C(O)CSCC(=O)Nc1ccccc1SCCS(=O)(=O)c1ccc(Cl)cc1	-10%	-1%	-13%	-10%	36%	?
O=C(NNc1c(F)c(F)cc(F)c1F)c1ccc(Cl)nc1	50µM*	-21%	-5%	-1%	25%	12%
Cc1cccc(C)c1NC(=O)CN1C(=O)c2ccccc2Sc2ncccc21	-9%[59 µM]	-14%	-3%	nt	33%	nt
COCCNc1ncnc2c1cnn2-c1cc(Cl)ccc1C	1%[59 µM]	1%	0%	nt	31%	nt
CN(C(=O)CSc1nnc2ccccn12)c1c(N)n(Cc2ccccc2)c(=O)[nH]c1=O	35µM*	-1%	-14%	-5%	?	-17%
Cc1ccc(CNC(=O)c2c(C)oc3nc(C)nc(N4CCOCC4)c23)cc1	3%[59 µM]	7%[57.1 µM]	-14%	nt	13%	nt
Cc1ccc(C)c(S(=O)(=O)c2nnn3c2nc(NC2CCCCC2)c2sccc23)c1	-9%[59 µM]	-22%	-28%	nt	-11%	nt
Cc1ccccc1C(=O)NC(=S)Nc1cccc(NC(=O)C(C)C)c1	8.9µM*	-11%	?	-19%	20%	4%
